The whole screen tested about 1,500 compounds, of which about 430 (29%) were called active. These entries were drawn from the full list. Measured potencies and affinities stand elsewhere. Unmarked numbers belong to inactive results. The rule behind the calls is not given here.
assay: insulin secretion activators without glucose, dose response, counter-screen for glucose-dependent insulin secretion activators, cell-based, INS-1E, Gaussia luciferase, luminescence, cherry-pick (AID 977606); settings: INS-1E Gaussia luciferase insulin secretion, no glucose, 100% = twice neutral-control luminescence; series mostly up to 35 µM; activation: at the top concentration;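 note: 0% = median of neutral control wells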

Which “activation” value does the source give for `CCOCCCNC(=O)c1oc2ccc3c(c2c1C)C(O)CC(C)(C)O3` (configuration not stated) here?
The value was 0.062%.

Which “activation” value does the source give for `NC(=O)c1ncn([C@@H]2O[C@H](C(=O)N[C@H](Cc3ccccc3)C(=O)O)[C@@H](O)[C@H]2O)n1` here?
Its value is -1.16%.

For `CCc1nc2c(OCc3ccccc3C(=O)OC)cccn2c1N(C)C(=O)c1ccncc1`, which “activation” value is on record?
Its value is -2.47%.

For `Cc1cccc(C)c1NC(=O)C1c2ccccc2Oc2ccccc21`, which “activation” value is on record?
The value was 26.8%.

Which “activation” value does the source give for `O=c1[nH]c2cc(Cl)ccc2n(CCNc2ncc(C(F)(F)F)cc2Cl)c1=O` here?
The value was 7.49%.

For `O=C(c1cc(-c2ccccc2)nc2ccccc12)N1CCCC1`, which “activation” value is on record?
Its value is -4.1%.

Which “activation” value does the source give for `Nn1c(C2CCCCC2)nc2ccccc2c1=O` here?
The value was -1.68%.

Which “activation” value does the source give for `CNC(=O)c1cc(C(=O)c2ccccc2Br)c[nH]1` here?
The value was -15.6%.

For `CSc1ccc(C(=O)C2CCCN(C(=O)c3ccc4c(c3)no[n+]4[O-])C2)cc1` (configuration not stated), which “activation” value is on record?
The value was -3.61%.

For `CN(C(=O)[C@H]1O[C@@H](n2cnc(C(N)=O)n2)[C@H](O)[C@@H]1O)c1ccccc1`, which “activation” value is on record?
The value was 6.71%.

With `CC(=O)Nc1c(C(=O)C2CC2)oc2ccccc12` as the molecule, how does the “activation” value read?
The value was -4.6%.

With `Cc1ccc(-c2cnc3cccnn23)cc1F` as the molecule, how does the “activation” value read?
Its value is 20%.

For `CCN(c1ccccc1)S(=O)(=O)c1ccc(OC)c(OC)c1`, which “activation” value is on record?
Its value is -4.43%.

For `O=S(=O)(c1ccc(=S)[nH]c1)N1CCCCCC1`, which “activation” value is on record?
The value was -9.77%.

For `CCC(=O)Nc1cc(C(C)(C)C)ccc1C(C)=O`, which “activation” value is on record?
The value was 2.29%.

For `Cc1ccccc1C(=O)NC1CCSC1=O` (configuration not stated), which “activation” value is on record?
The value was 17.9%.

For `COc1ccc(C(=O)Nc2nnc(-c3cccs3)s2)cc1`, which “activation” value is on record?
Its value is -8.39%.

Which “activation” value does the source give for `Cc1cc2nc(-c3ccccc3O)[nH]c2cc1C` here?
Its value is 3.89%.

With `c1csc(CNc2nc(Oc3ccncc3)c3sccc3n2)c1` as the molecule, how does the “activation” value read?
Its value is -11%.

For `O=C(Cn1cc(C(F)(F)F)ccc1=O)NCC1CCCO1` (configuration not stated), which “activation” value is on record?
The value was 14.9%.

Which “activation” value does the source give for `Cc1ccccc1Nc1c(-c2ccncc2)nc2ccc(Cl)cn12` here?
Its value is -2.55%.

For `O=C(O)c1c(NC(=O)N2CCOCC2)sc2c1CCCC2`, which “activation” value is on record?
Its value is -6.11%.

Which “activation” value does the source give for `O=c1c(C(c2ccccc2)c2c(O)sc3ccccc3c2=O)c(O)sc2ccccc12` here?
The value was -2.79%.

With `Cn1c(=O)c2c(nc3n2CCCN3CCc2ccccc2)n(C)c1=O` as the molecule, how does the “activation” value read?
The value was 18.9%.

For `COc1ccc(-c2[nH]c3ccccc3c2SCCN)cc1`, which “activation” value is on record?
Its value is 1.51%.

With `COc1ccc(N2CC(C(=O)N3CCc4ccccc43)CC2=O)cc1` (configuration not stated) as the molecule, how does the “activation” value read?
The value was -13.9%.

With `O=C1CSC(c2ccccc2)N1c1ccc(F)cc1F` (configuration not stated) as the molecule, how does the “activation” value read?
Its value is -1.91%.

For `CCc1nc2c(OCCC3CCCCC3)cccn2c1N(C)C(=O)c1ccco1`, which “activation” value is on record?
The value was 0.816%.

Which “activation” value does the source give for `O=C(O)CC(CC(=O)Nc1ccc(C(=O)O)cc1)c1ccccc1` (configuration not stated) here?
Its value is -19.9%.

Which “activation” value does the source give for `O=C(COC(=O)c1cccnc1Cl)Nc1cc(S(=O)(=O)N2CCCCCC2)ccc1Cl` here?
Its value is -11.2%.

Which “activation” value does the source give for `CC1CCN(C(=O)c2cccc(S(=O)(=O)N3CCN(c4ccccc4)CC3)c2)CC1` here?
Its value is 5.82%.

Which “activation” value does the source give for `CC(=O)NN1C(=O)c2ccccc2NC1c1ccccc1O` (configuration not stated) here?
Its value is 0.677%.

For `CN1CCN(c2ccc(CNC(=O)C3(C)Cc4c(-c5ccccc5)ccnc4O3)cc2)CC1` (configuration not stated), which “activation” value is on record?
Its value is -11.3%.

Which “activation” value does the source give for `O=C(NC1CCCCC1)c1cccnc1Sc1ccccc1` here?
Its value is -16%.

For `COc1ccc(C(=O)Nc2nnc(-c3ccco3)s2)cc1`, which “activation” value is on record?
Its value is -4.87%.

For `COc1ccc(-c2nc(-c3cccnc3)no2)cc1OC`, which “activation” value is on record?
Its value is 4.11%.

With `CCn1nc(C)c(NC(=O)c2cnn3c(C(F)F)cc(-c4ccccc4)nc23)c1C` as the molecule, how does the “activation” value read?
Its value is -12.6%.

With `CCCc1cc(NCC2CCCO2)n2c(nc3ccccc32)c1C#N` (configuration not stated) as the molecule, how does the “activation” value read?
The value was 15.6%.

With `COc1ccc(CCN(C)C(=O)Cn2c(=O)oc3ccccc32)cc1OC` as the molecule, how does the “activation” value read?
Its value is -4.62%.

For `CCc1nnc(NC(=O)C(c2ccccc2)c2ccccc2)s1`, which “activation” value is on record?
Its value is -6.83%.

Which “activation” value does the source give for `CCc1nc2c(OCc3ccccc3C)cccn2c1N(C)C(=O)c1ccco1` here?
The value was 0.871%.

With `O=S(=O)(Nc1ncnc2sc3c(c12)CCC3)c1cc(F)ccc1F` as the molecule, how does the “activation” value read?
The value was 7.27%.

For `CCN(CC)C(=O)n1c(Cc2ccccc2)nc2ccccc21`, which “activation” value is on record?
Its value is 12.5%.

With `Cc1ccc(S(=O)(=O)/N=C(/Nc2cccc(O)c2)c2ccccc2)cc1` as the molecule, how does the “activation” value read?
The value was 1.93%.

With `CCOc1ncccc1C(=O)NCc1cccc(OC)c1` as the molecule, how does the “activation” value read?
The value was -7.01%.

For `COc1cccc(CNC(=O)c2cccnc2Sc2ccccc2)c1`, which “activation” value is on record?
Its value is -13.5%.

With `Cc1c(-c2cccc(Cl)c2)nc2ccccc2c1C(=O)NC1CC1` as the molecule, how does the “activation” value read?
The value was -6.74%.

With `COc1ccc(CN(C)C(=O)Cn2cc(C)c(=O)[nH]c2=O)cc1OC` as the molecule, how does the “activation” value read?
The value was 15%.

Which “activation” value does the source give for `CC(=O)Nc1cc(-c2ccc(N3CCN(C)CC3)cc2)cn2c(-c3cccc(C(=O)N(C)C)c3)cnc12` here?
The value was 22.4%.

With `COc1ccc(-c2cc(NC=O)c3ncc(-c4ccc(OC)c(OC)c4)n3c2)cc1` as the molecule, how does the “activation” value read?
The value was -18.9%.

With `O=C(Nc1ccc(S(=O)(=O)N2CCOCC2)cc1)c1ccc(=O)[nH]c1` as the molecule, how does the “activation” value read?
The value was -8.01%.

With `O=C(NCc1ccc(Cl)cc1)c1cc(=O)[nH]c2ccc(S(=O)(=O)N3CCOCC3)cc12` as the molecule, how does the “activation” value read?
The value was 14.3%.

For `COc1ccc2[nH]c3c(NCCCN4CCCC4=O)ncnc3c2c1`, which “activation” value is on record?
The value was 5.89%.

Which “activation” value does the source give for `O=c1c(Cc2ccc(Cl)cc2Cl)c(O)ccn1CC(F)(F)F` here?
The value was -4.12%.

With `CCNc1nc(NCC)nc(Nn2cnnc2)n1` as the molecule, how does the “activation” value read?
Its value is -7.21%.

For `CS(=O)(=O)N1CCCCC1c1cc(C(=O)Nc2cccc3c2CCCC3)no1` (configuration not stated), which “activation” value is on record?
Its value is 0.303%.

With `CCOC(=O)c1nc(SC)n(C)c1C(=O)OCC` as the molecule, how does the “activation” value read?
Its value is -13.2%.
